Assay outcomes deposited in PubChem by National Center for Advancing Translational Sciences (NCATS).
SW480 rerep: A quantitative high throughput screen for small molecules that induce DNA re-replication in SW480 colon adenocarcinoma cells | SW480 DNA re-replication, Hoechst DNA content imaging, 48 h | Potency, µM (highest dose often 46.1 µM), usual class: activators | hit rate 1.8% among 340,000; also: nearly all actives have a fitted effect of over 55% in size
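Cells (250 per well) received 23 nL compound or DMSO by pin tool and were kept 48 hr at 37 C, 5% CO2. Nuclei were then stained with Hoechst for 40 min and scanned for DNA content.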
MCF10A rerep: A quantitative high throughput screen for small molecules that induce DNA re-replication in MCF 10a normal breast cells; Potency, µM (doses to about 46.1 µM), hits mostly activators; hit rate 2.9% among 350,000; AID 624296, 2012; MCF 10A DNA re-replication, Hoechst nuclear intensity, 48 h; also: nearly all actives have a fitted effect of over 50% in size
KB-V1 MDR tox: qHTS assay for MDR1-selective chemotherapeutics: Primary screen using the drug-selected MDR subline cells KB-V1; Potency, µM (series often up to 46.1 µM), hits mostly cytotoxic; AID 1347076, 2019; KB-V1 MDR cells viability, CellTiter-Glo, 72 h; hit rate 3.4% among 400,000; also: nearly all actives have a fitted effect of over 60% in size
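Cells of the MDR subline KB-V1 are plated, dosed with compound at multiple concentrations, and incubated 72 h at 37 degrees C; CellTiter-Glo is then added and luminescence read after 10 min.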
KB-3-1 cytotox: qHTS assay for MDR1-selective chemotherapeutics: Primary screen using the parental adenocarcinoma cell KB-3-1. KB-3-1 viability, CellTiter-Glo ATP luminescence, 72 h. AID 1347075, 2019. Potency, µM (highest dose often 46.1 µM), usual class: cytotoxic. hit rate 1.4% among 400,000; also: nearly all actives have a fitted effect of over 60% in size
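Cells are dispensed, compounds pinned in, plates held at 37 °C for 72 h, then CellTiter-Glo is added and luminescence read after 10 minutes. Cell line: parental KB-3-1 in phenol-red-free DMEM, 10% FBS.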
ELG1 DNA repair: qHTS screen for small molecules that inhibit ELG1-dependent DNA repair in human embryonic kidney (HEK293T) cells expressing luciferase-tagged ELG1 | HEK293T ELG1-luciferase reporter, luminescence, 16 h; DNA damage induced by 5-fluorouridine | Potency, µM (top dose mostly 46.1 µM), actives largely listed as inhibitors | hit rate 2.3% among 330,000 | AID 504467, 2011; also: nearly all actives have a fitted effect of over 55% in size
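Reporter activity after DNA damage by 5-fluorouridine is monitored. Compound-treated cells incubate 16 hr at 37 °C, then ONE-Glo is added for 30 min before luminescence reading.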
Each line names hits and unclear results; the compound was inactive in the other large screens; ! = not confirmed by another sample. In the library only some 8.1% were active in any assay of this set; here they are far more common. Calls follow the shape of the dose curve; as a rule, active = well fitted curve in the direction sought with a large enough effect; inconclusive = small, poorly fitted or top-dose-only effect, or another doubt; inactive = no such curve, though single readings can be large; an effect the other way counts as inactive or inconclusive.

COc1cc(C)c(CN2CCN(c3ccccc3)CC2)cc1C	KB-V1 MDR tox 13µM
CN1CCN(Cc2ccccc2Sc2ccccc2)CC1	SW480 rerep inconclusive, MCF10A rerep inconclusive, KB-V1 MDR tox 21µM
O=C1CC(=O)N(c2ccccc2)C(=O)N1	KB-V1 MDR tox inconclusive (no result: ELG1 DNA repair)
COc1ccc(C(=O)CN2CCOCC2)cc1	none (no result: SW480 rerep, MCF10A rerep, ELG1 DNA repair)
NS(=O)(=O)c1ccc(CCNC(=O)c2ccc(Cl)c(S(=O)(=O)N3CCCCC3)c2)cc1	KB-3-1 cytotox inconclusive, ELG1 DNA repair 16.4µM
COc1cc(O)cc2c1C(=O)O[C@@H](C)CCCC(=O)CCCCC2	none
C=C1C(C)C2C(Cc3ccccc3)NC(=O)C23C(OC(C)=O)C=CC(C)(O)CC(C)CC=CC3C1O (stereo not given)	SW480 rerep 3.66µM, MCF10A rerep inconclusive, KB-V1 MDR tox inconclusive, KB-3-1 cytotox inconclusive (no result: ELG1 DNA repair)
COc1ccc(-n2c(O)c(C(C)=NCc3ccc4c(c3)OCO4)c(=O)[nH]c2=O)cc1	none
O=C(O)C1Cc2ccccc2N2CCCC12 (stereo not given)	SW480 rerep inconclusive
CC(C)c1cccc(C(C)C)c1OCCn1ccnc1	SW480 rerep inconclusive, KB-V1 MDR tox 23µM
CC1CCCCN1Cc1ccc(Cl)nc1 (stereo not given)	none
COC(=O)[C@]1(C)N[C@H](CN(C)S(=O)(=O)c2ccc(-c3ccccc3)cc2)[C@@H]2C(=O)N(Cc3ccccc3)C(=O)[C@@H]21	MCF10A rerep inconclusive, ELG1 DNA repair inconclusive
CN(C)C(=O)Oc1noc2cc(Cl)ccc12	none
CC12CCC3C(CCCC4CC(=O)CCC43C)C1CCC2O (stereo not given)	KB-V1 MDR tox 7.3µM, KB-3-1 cytotox inconclusive (no result: ELG1 DNA repair)
CCOC(=O)c1c(-n2c(C)cc(/C=C3\C(=O)NC(=O)N(C)C3=O)c2C)sc2c1CCCC2	SW480 rerep inconclusive, MCF10A rerep inconclusive, KB-V1 MDR tox 23.1µM
COc1ccc(CCNC2CCCCCC2)cc1	SW480 rerep 3.26µM
COc1cc(/C=C2\C[C@H]3[C@@H]4CC=C5C[C@@H](N6CCCC6)CC[C@]5(C)[C@H]4CC[C@]3(C)[C@H]2O)cc(OC)c1OC	MCF10A rerep inconclusive, KB-V1 MDR tox 2.91µM (no result: ELG1 DNA repair)
Oc1ccc(Br)cc1CN1CCN(c2ccccc2)CC1	KB-V1 MDR tox 16.4µM
CN1C(=O)C(=Cc2ccccc2Oc2ccc(Cl)cc2)C(=O)N(C)C1=O	SW480 rerep inconclusive, KB-V1 MDR tox inconclusive, KB-3-1 cytotox inconclusive
CNCCc1ccccc1	none (no result: SW480 rerep, MCF10A rerep, KB-V1 MDR tox, KB-3-1 cytotox)
CC(=O)c1cc(C#N)c(N2CCN(C)CC2)nc1C	none
O=C(Nc1ccc2c(c1)OCO2)c1cccn(Cc2ccccc2)c1=O	none (no result: SW480 rerep, MCF10A rerep, ELG1 DNA repair)
Cc1sc2c(c1C)C(c1ccc(C(C)(C)C)cc1)=NCC(=O)N2CC(=O)Nc1nccs1	MCF10A rerep inconclusive, KB-V1 MDR tox 20.6µM, KB-3-1 cytotox inconclusive
CCNc1cc(N2CCN(C)CC2)ccc1[N+](=O)[O-]	none
Cc1ccc(NC(=O)N(Cc2ccc3c(c2)OCO3)C2CCN(Cc3ccccc3)CC2)cc1C	none (no result: SW480 rerep, MCF10A rerep, ELG1 DNA repair)
Cc1oc(-c2ccccc2Cl)nc1CN1C(=O)CN=C(c2ccccc2)c2cc(Cl)ccc21	none (no result: SW480 rerep, MCF10A rerep, ELG1 DNA repair)
COC1C(O)C(C)OC(OC2C(Oc3cccc4c(O)c5c(=O)oc6ccc(C)c7c(=O)oc(c34)c5c67)OC(C)C(O)C2O)C1O (stereo not given)	SW480 rerep 21µM, MCF10A rerep 8.2µM, KB-3-1 cytotox 15µM (no result: ELG1 DNA repair)
CCC(C)N1CCN(C(=O)COc2ccc3ccccc3c2)CC1 (stereo not given)	SW480 rerep inconclusive, MCF10A rerep inconclusive
Cc1nnc2ccc(-c3cccc(C(F)(F)F)c3)nn12	KB-V1 MDR tox 11.6µM (no result: ELG1 DNA repair)
CC(=O)c1ccc2c(c1)C1C(Cl)C(Sc3ccccc3[N+](=O)[O-])CC1C(c1ccccc1[N+](=O)[O-])N2 (stereo not given)	ELG1 DNA repair 4.1µM
O=C(/C=C/c1c[nH]c2ccccc12)c1c(O)n(CCc2ccccc2)c(=O)[nH]c1=O	SW480 rerep 18.4µM, MCF10A rerep 16.4µM, KB-V1 MDR tox inconclusive, ELG1 DNA repair inconclusive
Cc1ccccc1NP(=O)(Oc1ccccc1F)Oc1ccccc1F	ELG1 DNA repair 23µM
C=C(C=O)C[C@@H]1C[C@H](O)C2OC3C[C@]4(C)OC5/C=C\CC6OC7C(CC=CCC6OC5CCCC4OC3CC2O1)OC1CC2OC3CC(=O)OC3C[C@@H](C)C[C@@]2(C)OC1C[C@@H]7C (stereo not given in full)	MCF10A rerep 0.73µM, KB-V1 MDR tox 8.2µM, KB-3-1 cytotox 4.6µM, ELG1 DNA repair 4.1µM
Cc1nc2cc(OC(=O)N(C)Cc3cccc(-c4ccncc4)c3)ccc2s1	KB-3-1 cytotox inconclusive (no result: SW480 rerep, MCF10A rerep, ELG1 DNA repair)
CC(=O)O[C@@]12CO[C@@H]1C[C@H](O)[C@@]1(C)C(=O)[C@H](O)C3=C(C)[C@@H](OC(=O)[C@H](O)[C@@H](NC(=O)c4ccccc4)c4ccccc4)C[C@@](O)([C@@H](OC(=O)c4ccccc4)C12)C3(C)C (stereo not given in full)	SW480 rerep 2.59µM, MCF10A rerep inconclusive, KB-V1 MDR tox 8.2µM, KB-3-1 cytotox 0.0073µM, ELG1 DNA repair inconclusive
O=C1c2cccc3cccc(c23)C(=O)N1CCN1CCN(C(=S)Nc2ccccc2)CC1	KB-V1 MDR tox 18.4µM, ELG1 DNA repair 16.4µM
CSCc1nnc2n1-c1ccc(Cl)cc1C(c1ccccc1)=NC2	KB-V1 MDR tox 16.4µM, KB-3-1 cytotox inconclusive, ELG1 DNA repair inconclusive
CN(C)c1ccccc1	none (no result: SW480 rerep, MCF10A rerep, ELG1 DNA repair)
CN(C)c1ccc(C(=O)c2ccc(N(C)C)cc2)cc1	SW480 rerep 5.17µM, MCF10A rerep 6.51µM, KB-V1 MDR tox inconclusive, KB-3-1 cytotox inconclusive, ELG1 DNA repair inconclusive
Cc1ccc2nc(-c3ccncc3)cc(C(=O)N3CCC4(CC3)OCCO4)c2c1	ELG1 DNA repair inconclusive
Fc1ccccc1-c1n[nH]c(=S)n1Cc1ccccc1	SW480 rerep inconclusive
CN1CCC(O)(c2ccc(F)cc2)C(C(=O)c2ccc(F)cc2)C1 (stereo not given)	SW480 rerep inconclusive, MCF10A rerep 26.6µM (no result: KB-V1 MDR tox, KB-3-1 cytotox, ELG1 DNA repair)
COC(=O)C1=C(c2cccc(OCc3ccccc3)c2)C[C@@H]2CC[C@H]1N2C(=O)NCc1cc(C)oc1C(F)(F)F	SW480 rerep inconclusive, KB-V1 MDR tox inconclusive, KB-3-1 cytotox inconclusive
Cc1nc2ccc(Nc3nc4cc(S(=O)(=O)N5CCOCC5)ccc4o3)cc2s1	SW480 rerep 18.4µM, MCF10A rerep inconclusive
Cc1ccc(CN2C(=O)CN=C(c3ccccc3)c3ccccc32)cc1	KB-V1 MDR tox 18.4µM, KB-3-1 cytotox inconclusive
Cc1ccc(N2C(=O)NC(=O)/C(=C\C=C\c3ccco3)C2=O)cc1C	SW480 rerep inconclusive, MCF10A rerep 5.8µM, KB-V1 MDR tox inconclusive, KB-3-1 cytotox inconclusive, ELG1 DNA repair inconclusive
O=[N+]([O-])c1cccc(CN2CC=C(c3ccc(F)cc3)CC2)c1	KB-3-1 cytotox 9.2µM
